Consider four compounds from PubChem BioAssay (EPA / NIEHS).

SMILES strings stand for the structures. Activity calls are given as the source filed them. The calls were made as follows: active = hit-call score of the fitted dose curve at least 0.9, where 1 is the maximum; inactive = score below 0.9.

What all share (conditions): mRNA level, 48 h; actives raise or lower the signal
Read-out in test [1]: Interleukin 6 Receptor (IL6R), IL6R (gene 3570)
The test is described as follows: LTEA_HepaRG_IL6R: Life Technologies and Expression Analysis (LTEA) Assay for Interleukin 6 Receptor (IL6R) using HepaRG (AID 2283510). The gist of the method: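 HepaRG, 48 h exposure, 8-pt half-log series, top 100 uM, 0.5% DMSO vehicle, duplicates. Read-out: TaqMan qRT-PCR of IL6R transcript, housekeeping-gene normalized. Gain or loss fitted relative to DMSO baseline.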

Read-out in test [2]: Potassium channel subfamily K member 1 (KCNK1), KCNK1 (gene 3775)
As to the kind of experiment: LTEA_HepaRG_KCNK1: Life Technologies and Expression Analysis (LTEA) Assay for Potassium channel subfamily K member 1 (KCNK1) using HepaRG (AID 2283511). The gist of the method:
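HepaRG, 48 h exposure, 8-pt half-log series top 100 uM, 0.5% DMSO vehicle, duplicates. Readout: KCNK1 transcript by qRT-PCR (Fluidigm array), housekeeping-normalized; bidirectional curve fit relative to DMSO baseline.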

Read-out in test [3]: Keratin 19 (KRT19), KRT19 (gene 3880)
The test is described as follows: LTEA_HepaRG_KRT19: Life Technologies and Expression Analysis (LTEA) Assay for Keratin 19 (KRT19) using HepaRG (AID 2283512). A digest of the protocol:
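KRT19 transcript levels, measured by Fluidigm qRT-PCR against three housekeeping genes, are fitted for gain or loss of signal relative to DMSO. Human HepaRG cells receive test chemicals (top 100 uM, half-log steps, 0.5% DMSO) for 48 hours.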

Read-out in test [4]: JUN Transcription Factor, JUN (gene 3725)
The test is described as follows: LTEA_HepaRG_JUN: Life Technologies and Expression Analysis (LTEA) Assay for JUN Transcription Factor using HepaRG (AID 2283513). The gist of the method:
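HepaRG, 48 h exposure, 8-pt half-log series top 100 uM, 0.5% DMSO, duplicate. JUN mRNA by qRT-PCR (Fluidigm), housekeeping-normalized (ACTB/GAPDH/POLR2A); bidirectional curve fit vs DMSO baseline.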

Read-out in test [5]: Lipase C (LIPC), LIPC (gene 3990)
The test is described as follows: LTEA_HepaRG_LIPC: Life Technologies and Expression Analysis (LTEA) Assay for Lipase C (LIPC) using HepaRG (AID 2283514). A digest of the protocol: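 HepaRG, 48 h exposure, 8-pt half-log series from 100 uM in 0.5% DMSO, duplicates. Readout: LIPC mRNA by Fluidigm qRT-PCR, housekeeping-normalized (ACTB/GAPDH/POLR2A). Gain or loss fitted bidirectionally against DMSO baseline.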

Read-out in test [6]: Lipoprotein lipase (LPL), LPL (gene 4023)
The test is described as follows: LTEA_HepaRG_LPL: Life Technologies and Expression Analysis (LTEA) Assay for Lipoprotein lipase (LPL) using HepaRG (AID 2283515). A digest of the protocol:
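HepaRG, 48 h exposure, 8-pt half-log dilutions from 100 uM, 0.5% DMSO vehicle, duplicates; qRT-PCR (Fluidigm array) of LPL mRNA vs housekeeping genes; bidirectional curve fit relative to DMSO baseline.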

Read-out in test [7]: MicroRNA 122 (MIR122), gene 406906
The test is described as follows: LTEA_HepaRG_MIR122: Life Technologies and Expression Analysis (LTEA) Assay for MicroRNA 122 (MIR122) using HepaRG (AID 2283516). Also: the transcript read is the microRNA miR-122. The gist of the method:
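qRT-PCR read-out (TaqMan, Fluidigm array), normalized to three housekeeping genes; HepaRG cells dosed 48 h at 8 concentrations up to 100 uM in 0.5% DMSO, duplicate; gain or loss fitted against DMSO baseline.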

Read-out in test [8]: matrix metalloproteinase-10 (MMP10), MMP10 (gene 4319)
The test is described as follows: LTEA_HepaRG_MMP10: Life Technologies and Expression Analysis (LTEA) Assay for matrix metalloproteinase-10 (MMP10) using HepaRG (AID 2283517). The gist of the method: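 Transcript levels come from Fluidigm qRT-PCR normalized to three housekeeping genes, with curves fitted bidirectionally against 0.5% DMSO. Human HepaRG cells were dosed for 48 hours at concentrations up to 100 uM.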

Read-out in test [9]: MYC, MYC (gene 4609)
As to the kind of experiment: LTEA_HepaRG_MYC: Life Technologies and Expression Analysis (LTEA) Assay for MYC using HepaRG (AID 2283518). The gist of the method: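 HepaRG, ~100,000 cells/well, collagen I; 48 h plating; serum-free induction medium; 48 h dosing, duplicate, 100 uM top, half-log, 0.5% DMSO; total RNA → qRT-PCR MYC; gain/loss fit vs DMSO.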

Read-out in test [10]: matrix metalloproteinase-3 (MMP3), MMP3 (gene 4314)
As to the kind of experiment: LTEA_HepaRG_MMP3: Life Technologies and Expression Analysis (LTEA) Assay for matrix metalloproteinase-3 (MMP3) using HepaRG (AID 2283519). The gist of the method:
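qRT-PCR read-out of MMP3 mRNA (normalised to three housekeeping genes) in HepaRG liver cells after 48 h chemical exposure; 8-point half-log series, top 100 uM, 0.5% DMSO vehicle. Bidirectional curve fitting against DMSO baseline.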

Read-out in test [11]: Paternally Expressed 10 (PEG10), PEG10 (gene 23089)
The test is described as follows: LTEA_HepaRG_PEG10: Life Technologies and Expression Analysis (LTEA) Assay for Paternally Expressed 10 (PEG10) using HepaRG (AID 2283520).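 As to AC50: differentiated HepaRG human liver cells in serum-free induction medium with 0.5% DMSO; PEG10 transcript by qRT-PCR normalised to ACTB GAPDH and POLR2A.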 A digest of the protocol: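 qRT-PCR read-out: PEG10 mRNA normalised to three housekeeping genes, fitted bidirectionally against 0.5% DMSO vehicle. HepaRG cells received test chemicals for 48 h in serum-free induction medium, 8 points, top 100 uM, half-log steps.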

Read-out in test [12]: Nuclear factor NF-kappa-B p105 subunit (Homo sapiens) (UniProt P19838)
As to the kind of experiment: LTEA_HepaRG_NFKB1: Life Technologies and Expression Analysis (LTEA) Assay for Nuclear Factor Kappa B Subunit 1 (NFKB1) using HepaRG (AID 2283521).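 Also: differentiated human HepaRG liver cells in serum-free induction medium; TaqMan qRT-PCR transcript normalised to ACTB GAPDH and POLR2A housekeeping genes.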 The gist of the method: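 HepaRG, 48 h exposure; 8-pt half-log series from 100 uM in 0.5% DMSO; duplicates. Readout: NFKB1 mRNA by qRT-PCR (Fluidigm arrays), housekeeping-normalized. Gain/loss fit vs DMSO baseline.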

Read-out in test [13]: Protein phosphatase 2A (PPP2R4), PTPA (gene 5524)
As to the kind of experiment: LTEA_HepaRG_PPP2R4: Life Technologies and Expression Analysis (LTEA) Assay for Protein phosphatase 2A (PPP2R4) using HepaRG (AID 2283522). A digest of the protocol: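 HepaRG, 48 h exposure, 8-pt half-log series from 100 uM, 0.5% DMSO vehicle, duplicates. Readout: PPP2R4 mRNA, Fluidigm qRT-PCR, housekeeping-normalized. Bidirectional curve fit vs DMSO baseline.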

Read-out in test [14]: Phosphatase and tensin (PTEN), PTEN (gene 5728)
The test is described as follows: LTEA_HepaRG_PTEN: Life Technologies and Expression Analysis (LTEA) Assay for Phosphatase and tensin (PTEN) using HepaRG (AID 2283523). A digest of the protocol: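 HepaRG, 48 h exposure, 8-pt half-log series from 100 uM top, 0.5% DMSO vehicle, duplicates. Readout: Fluidigm qRT-PCR of PTEN transcript; housekeeping normalization (ACTB, GAPDH, POLR2A). Gain or loss fitted relative to DMSO baseline.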

Read-out in test [15]: solute carrier (SLC22A1), SLC22A1 (gene 6580)
The test is described as follows: LTEA_HepaRG_SLC22A1: Life Technologies and Expression Analysis (LTEA) Assay for solute carrier (SLC22A1) using HepaRG (AID 2283524).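 As to AC50: differentiated human HepaRG liver cells in serum-free induction medium.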 The gist of the method:
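qRT-PCR readout (TaqMan, Fluidigm arrays) of SLC22A1 transcript, normalized to three housekeeping genes; bidirectional curve fit relative to 0.5% DMSO vehicle. Differentiated human HepaRG cells, 48 h chemical exposure, top concentration 100 uM, half-log steps, eight points.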

Read-out in test [16]: Pyruvate Dehydrogenase Kinase 4 (PDK4), PDK4 (gene 5166)
As to the kind of experiment: LTEA_HepaRG_PDK4: Life Technologies and Expression Analysis (LTEA) Assay for Pyruvate Dehydrogenase Kinase 4 (PDK4) using HepaRG (AID 2283525). The gist of the method:
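HepaRG (human liver line), 48 h chemical exposure, 8-pt half-log CRC top 100 uM, 0.5% DMSO vehicle, duplicates. Readout: TaqMan qRT-PCR of PDK4 mRNA, housekeeping-normalized; gain/loss fit relative to DMSO baseline.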

Read-out in test [17]: NAD(P)H dehydrogenase [quinone] 1 (NQO1), NQO1 (gene 1728)
As to the kind of experiment: LTEA_HepaRG_NQO1: Life Technologies and Expression Analysis (LTEA) Assay for NAD(P)H dehydrogenase [quinone] 1 (NQO1) using HepaRG (AID 2283526). A digest of the protocol:
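qRT-PCR read-out (Fluidigm TaqMan), normalized to three housekeeping genes, after 48 h chemical exposure of HepaRG cells. Concentrations: eight points, top 100 uM, half-log steps, 0.5% DMSO vehicle. Gain or loss of signal fitted relative to DMSO.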

Read-out in test [18]: Nuclear factor erythroid 2-related factor 2 (Homo sapiens) (UniProt Q16236)
As to the kind of experiment: LTEA_HepaRG_NFE2L2: Life Technologies and Expression Analysis (LTEA) Assay for Nuclear factor erythroid 2-related factor 2 (NFE2L2) Transcription Factor using HepaRG (AID 2283527).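 As to outcome: TaqMan qRT-PCR transcript level normalised to ACTB GAPDH and POLR2A housekeeping genes.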 A digest of the protocol:
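HepaRG, 48 h dosing, 8-pt half-log series from 100 uM in 0.5% DMSO, duplicates. Read-out: NFE2L2 mRNA by qRT-PCR (ACTB/GAPDH/POLR2A normalization). Bidirectional curve fit vs DMSO baseline.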

Read-out in test [19]: succinate dehydrogenase complex iron sulfur subunit B (SDHB), SDHB (gene 6390)
The test is described as follows: LTEA_HepaRG_SDHB: Life Technologies and Expression Analysis (LTEA) Assay for succinate dehydrogenase complex iron sulfur subunit B (SDHB) using HepaRG (AID 2283528). A digest of the protocol:
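Readout is SDHB transcript level by qRT-PCR, normalised to three housekeeping genes and fitted bidirectionally against 0.5% DMSO vehicle. Human HepaRG cells were treated for 48 h at up to 100 uM.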

Read-out in test [20]: Signal transducer and activator of transcription 3 (Homo sapiens) (UniProt P40763)
As to the kind of experiment: LTEA_HepaRG_STAT3: Life Technologies and Expression Analysis (LTEA) Assay for Signal transducer and activator of transcription (STAT3) using HepaRG (AID 2283529). A digest of the protocol:
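HepaRG, 48 h exposure, 8-pt half-log series (top 100 uM), 0.5% DMSO vehicle, duplicates. Readout: STAT3 transcript by Fluidigm qRT-PCR, housekeeping-normalized; bidirectional fit vs DMSO baseline.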

Nuclear factor erythroid 2-related factor 2 (Homo sapiens), sequence (Q16236 whole entry, looked up): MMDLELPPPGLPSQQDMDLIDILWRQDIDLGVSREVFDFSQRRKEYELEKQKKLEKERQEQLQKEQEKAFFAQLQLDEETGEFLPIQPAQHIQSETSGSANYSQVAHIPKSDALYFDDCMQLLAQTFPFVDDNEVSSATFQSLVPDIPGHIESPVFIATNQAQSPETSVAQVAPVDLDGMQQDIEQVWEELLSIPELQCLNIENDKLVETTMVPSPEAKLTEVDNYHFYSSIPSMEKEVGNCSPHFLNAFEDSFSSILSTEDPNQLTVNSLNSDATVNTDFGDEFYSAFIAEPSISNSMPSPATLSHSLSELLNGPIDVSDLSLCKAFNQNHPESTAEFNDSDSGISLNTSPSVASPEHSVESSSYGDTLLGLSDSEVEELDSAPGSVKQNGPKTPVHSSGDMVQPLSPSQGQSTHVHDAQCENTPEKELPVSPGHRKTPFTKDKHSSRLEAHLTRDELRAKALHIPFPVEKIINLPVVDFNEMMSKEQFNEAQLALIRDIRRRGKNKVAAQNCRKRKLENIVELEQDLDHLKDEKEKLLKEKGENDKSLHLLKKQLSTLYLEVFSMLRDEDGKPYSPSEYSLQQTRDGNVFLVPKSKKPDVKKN
Nuclear factor NF-kappa-B p105 subunit (Homo sapiens), sequence (P19838 whole entry, looked up): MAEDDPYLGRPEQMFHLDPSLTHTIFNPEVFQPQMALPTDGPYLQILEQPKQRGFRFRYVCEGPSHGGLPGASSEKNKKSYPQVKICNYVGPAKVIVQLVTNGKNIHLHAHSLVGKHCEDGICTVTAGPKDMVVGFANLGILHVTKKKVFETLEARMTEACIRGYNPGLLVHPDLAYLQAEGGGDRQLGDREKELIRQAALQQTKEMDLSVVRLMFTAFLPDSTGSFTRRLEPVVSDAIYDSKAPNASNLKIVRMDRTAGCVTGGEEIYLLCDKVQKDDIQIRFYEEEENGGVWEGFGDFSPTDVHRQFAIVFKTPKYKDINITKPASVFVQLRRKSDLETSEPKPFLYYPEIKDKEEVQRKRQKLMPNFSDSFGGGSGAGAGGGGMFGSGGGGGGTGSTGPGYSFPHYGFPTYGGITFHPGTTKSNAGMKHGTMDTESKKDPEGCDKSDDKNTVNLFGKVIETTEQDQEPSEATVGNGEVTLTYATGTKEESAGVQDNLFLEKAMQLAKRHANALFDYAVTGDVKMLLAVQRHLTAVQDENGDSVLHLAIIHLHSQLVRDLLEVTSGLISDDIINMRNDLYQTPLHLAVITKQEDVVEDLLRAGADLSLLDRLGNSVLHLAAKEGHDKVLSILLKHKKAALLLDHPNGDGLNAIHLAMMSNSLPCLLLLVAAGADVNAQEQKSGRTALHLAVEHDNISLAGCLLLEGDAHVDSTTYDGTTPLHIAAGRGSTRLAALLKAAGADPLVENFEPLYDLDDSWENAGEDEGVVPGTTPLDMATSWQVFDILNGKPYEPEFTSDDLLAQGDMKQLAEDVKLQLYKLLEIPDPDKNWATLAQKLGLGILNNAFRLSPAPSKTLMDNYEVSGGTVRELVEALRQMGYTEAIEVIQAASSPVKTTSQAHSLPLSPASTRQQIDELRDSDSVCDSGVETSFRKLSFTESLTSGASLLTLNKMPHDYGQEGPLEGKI
Signal transducer and activator of transcription 3 (Homo sapiens), sequence (P40763 whole entry, looked up): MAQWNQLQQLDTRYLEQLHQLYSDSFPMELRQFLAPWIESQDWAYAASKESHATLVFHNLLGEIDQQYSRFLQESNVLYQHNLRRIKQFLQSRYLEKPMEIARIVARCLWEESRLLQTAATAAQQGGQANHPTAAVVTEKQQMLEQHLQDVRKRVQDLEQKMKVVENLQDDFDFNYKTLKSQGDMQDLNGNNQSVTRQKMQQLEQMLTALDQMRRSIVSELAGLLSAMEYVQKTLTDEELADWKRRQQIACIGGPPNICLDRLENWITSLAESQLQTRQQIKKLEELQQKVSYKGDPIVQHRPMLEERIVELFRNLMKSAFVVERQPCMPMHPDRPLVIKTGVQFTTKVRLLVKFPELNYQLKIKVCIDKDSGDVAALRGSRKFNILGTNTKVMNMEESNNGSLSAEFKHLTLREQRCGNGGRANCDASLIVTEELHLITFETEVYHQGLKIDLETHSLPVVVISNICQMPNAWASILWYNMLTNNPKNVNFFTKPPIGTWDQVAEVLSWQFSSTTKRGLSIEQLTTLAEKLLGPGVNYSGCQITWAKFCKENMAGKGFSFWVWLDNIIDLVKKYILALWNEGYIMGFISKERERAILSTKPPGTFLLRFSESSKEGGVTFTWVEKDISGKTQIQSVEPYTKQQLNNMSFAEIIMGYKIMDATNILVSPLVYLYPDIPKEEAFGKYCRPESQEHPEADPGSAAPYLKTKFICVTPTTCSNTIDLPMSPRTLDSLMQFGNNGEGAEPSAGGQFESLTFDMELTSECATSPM

On to `Nc1cnn(-c2ccccc2)c(=O)c1Cl`, for which the outcome in test [1], in [2], in [3], in [4], in [5] and in test [6] was inactive. The outcome in test [7], in test [8], in test [9], in [10], in test [11] and in test [12] was inactive. Also, the call in test [13], in test [14], in [15], in [16], in test [17] and in test [18] was inactive. For the same compound, the outcome in test [19] and in test [20] was inactive.
As for `COCC(C)N(C(=O)CCl)c1c(C)csc1C` (stereo not given), the result in test [1], in test [2], in test [4], in test [5], in test [6] and in test [7] was inactive. Besides, the call in test [8], in test [10], in test [11], in [12], in test [13] and in test [14] was inactive. The result in test [16], in test [17], in test [18], in test [19] and in test [20] was inactive. In addition, the AC50 – broadly, the concentration giving half of the maximal activity seen – in test [15] is 73.3 µM (active).
Turning to `O=C(Nc1ccccc1-c1ccc(Cl)cc1)c1cccnc1Cl`, the outcome in [1], in [2], in [3], in [4], in [5] and in [6] was inactive. The result in test [7], in test [8], in test [10], in [12], in test [13] and in [14] was inactive. Also, the call in test [16], in [17], in test [18] and in [19] was inactive. Moreover, the values for the AC50 in test [11] and in test [20] were 21 µM (active) and 0.539 µM (active), respectively.
With `CC(C)NC(=O)N1CC(=O)N(c2cc(Cl)cc(Cl)c2)C1=O`, the compound was called inactive in test [2], in test [4], in test [7], in test [8], in test [10] and in test [11]. Moreover, the compound was called inactive in test [12], in test [13], in test [14], in [17] and in [19]. Besides, the concentration at half-maximal activity (AC50) in [3] is 20.3 µM (active); in [5], 10.2 µM (active); in test [6], 14.6 µM (active); in test [9], 13.2 µM (active); in [15], 21.3 µM (active); in test [16], 12.7 µM (active). Moreover, the AC50 in test [18] is 13.1 µM (active); in test [20] it was 5.78 µM (active).
